Screens: PubChem BioAssay, National Center for Advancing Translational Sciences (NCATS)
Sampled rows, rich in hits. Any-hit rate of the full collection: about 7.6%.
KCNH2 WT inh: KCNH2 (human, wildtype) channel inhibition; Q12809; U2OS, BacMam KCNH2, thallium flux FluxOr; stronger effect = lower value; activity change, % at 1.84 µM; 340,000 compounds, 0.37% hits; AID 720551;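 active means maximum activity change below -70%; inconclusive means maximum activity change between -70% and -50%; inactive means maximum activity change above -50%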; further: on the % scale 0 is the no-effect control and ±100 the full control effect
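U2OS cells transduced with wild-type KCNH2 virus are loaded with FluxOr dye for 45 min, and thallium flux is measured in kinetic reads before and after stimulation buffer. Rate constants are normalized to DMSO controls.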
KCNH2 3.1 block: KCNH2 3.1 (human) potassium channel inhibition | 340,000 compounds, 0.95% hits | AID 720553 | activity change, % (tested at about 1.8 µM) | U2OS KCNH2 3.1, thallium flux FluxOr; stronger effect = lower value;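 active means maximum activity change below -70%; inconclusive means maximum activity change from -70% to -50%; inactive means maximum activity change above -50%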;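 further: thallium influx rate constant from kinetic fluorescence after stimulation buffer; on the % scale 0 is the no-effect control and ±100 the full control effect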
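Thallium flux read-out: FluxOr dye with Red40 quencher in HBSS/HEPES, 45 min at RT. Rate constants from kinetic reads were normalized to positive and negative DMSO controls. Cells: U2OS virally expressing the 3.1 isoform.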
SW480 rerep: inducers of DNA re-replication in SW480 colon cancer cells; SW480 DNA re-replication, Hoechst DNA content imaging, 48 h; Potency, µM (titrated, usually from 46.1 µM), inactives show at the highest dose re-replication activation, actives largely listed as activators; AID 624297; 340,000 compounds, 1.8% hits; further: potency means the concentration at half of the fitted maximal effect; % of control where 0% means no effect; nearly all actives have a fitted effect of over 55% in size
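First, 250 cells per well were seeded. Next, compound or vehicle (23 nL) was pinned in, plates sat 48 hr at 37 C. Finally Hoechst was added for 40 min before fluorescence scanning.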
MCF10A rerep: inducers of DNA re-replication in MCF 10A breast cells. MCF 10A DNA re-replication, Hoechst nuclear intensity, 48 h. AID 624296. 350,000 compounds, 2.9% hits. Potency, µM (series often up to 46.1 µM), for the others: top-dose activity, positive = re-replication, actives largely listed as activators; further: potency means the concentration at half of the fitted maximal effect; % of control where 0% means no effect; nearly all actives have a fitted effect of over 50% in size
KB-3-1 tox: KB-3-1 parental cell cytotoxicity; KB-3-1 viability, CellTiter-Glo ATP luminescence, 72 h; Potency, µM (doses to about 46.1 µM), actives largely listed as cytotoxic; 400,000 compounds, 1.4% hits; further: potency means the concentration at half of the fitted maximal effect; on the % scale 0 is the no-effect control and ±100 the full control effect; nearly all actives have a fitted effect of over 60% in size
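Luminescent ATP read-out (CellTiter-Glo) measures survival of drug-naive KB-3-1 cells after 72 h compound exposure at 37 °C. Titration series was screened from lowest to highest concentration, with DMSO vehicle plates as background controls.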
KB-V1 MDR tox: KB-V1 MDR subline cytotoxicity; AID 1347076; Potency, µM (top dose mostly 46.1 µM), most hits filed as cytotoxic; 400,000 compounds, 3.4% hits; KB-V1 MDR cells viability, CellTiter-Glo, 72 h; further: potency means the concentration at half of the fitted maximal effect; on the % scale 0 is the no-effect control and ±100 the full control effect; nearly all actives have a fitted effect of over 60% in size
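Following 72 h at 37 degrees C with compound, KB-V1 cell viability was read by CellTiter-Glo luminescence, medium being phenol-red-free DMEM plus 10% FBS; concentration-response parameters came from normalized, curve-fitted qHTS data.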
Numbers without * were called inactive; i = inactive; ? = inconclusive; · = not tested or not shown; [ ] = remark or other dose. Unless noted, the call rests on the fitted dose curve; in most records, active means well fitted curve in the direction sought with a large enough effect; inconclusive means small, poorly fitted or top-dose-only effect, or another doubt; inactive means no such curve, though single readings can be large; an effect the other way counts as inactive or inconclusive.

SMILES | KCNH2 WT inh | KCNH2 3.1 block | SW480 rerep | MCF10A rerep | KB-3-1 tox | KB-V1 MDR tox
CC(NS(=O)(=O)c1ccccc1)C(=O)Nc1ccc2c(c1)OCCO2 (stereo unspecified) | -8.6 | 3.9 | -4.1% | -3.6% | · | ·
COc1ccc(-c2oc(NC(=O)CSc3nncn3C)c(C#N)c2-c2ccc(OC)cc2)cc1 | -1.0 | 1.2 | 2.4% | 13µM* | ? | i
COc1cccc(C(=O)Nc2cc(-c3cn4cccnc4n3)ccc2C)c1 | -0.2 | 13.3 | 3.1% | -6.3% | ? | ?
O=C(c1cccc(Cl)c1)N1CCN(c2ccc3c(c2)C2CC3CCN2C(=O)OCc2ccccc2)CC1 (stereo unspecified) | · | · | · | · | ? | 16.4µM*
CCc1ccccc1NC(=O)C(CC)Sc1nc2cc3c(cc2c(=O)n1Cc1ccco1)OCO3 (stereo unspecified) | -6.7 | 2.2 | 14.6µM* | 6.51µM* | ? | 3.66µM*
Cc1ccc2cc(C#N)c(N3CCN(C(=O)c4ccccc4)CC3)nc2c1 | 6.3 | 0.3 | ? | 0.581µM* | i | i
COc1cccc(/C=N/NC(=O)c2nc(-c3ccccc3)cc(-c3ccccc3)n2)c1O | -6.8 | -32.1 | 8.2µM* | 6.9% | ? | ?
O=C(NCc1ccccc1)C1C(c2ccc3c(c2)OCO3)=Nc2ccccc2N1C(=O)c1cccc(C(F)(F)F)c1 (stereo unspecified) | · | · | · | · | i | ?
COc1cc(/C=C2/SC(=O)N(CC(=O)N3CCCC3)C2=O)ccc1Oc1ccc([N+](=O)[O-])cn1 | 4.5 | 9.7 | -3.2% | ? | i | ?
COc1ccc2[nH]c(S(=O)Cc3ncc(C)c(OC)c3C)nc2n1 (stereo unspecified) | · | · | -2.3% | ? | · | ·
Cc1ccc(SC[C@H](Cc2ccccc2)N2CCN(C)CCC2=O)cc1 | 7.0 | ? | -8.1%[9.22 µM] | ? | i | i
Cc1nnc(SCC(=O)Nc2cccnc2Cl)s1 | 0.1 | 11.9 | -273.1% | -2.2% | i | i
CCOC(=O)c1c(O)c(Cl)c(C)[nH]c1=O | 0.9 | -11.0 | -14.9% | -2.3% | i | ?
CCOc1cccc(-c2nn(-c3ccccc3)cc2/C=C(/C#N)C(=O)NCCCn2ccnc2)c1 | 13.6 | -3.3 | ? | 20.6µM* | i | ?
CCOC(=O)C(=Cc1cc(=O)c(OC)co1)C(=O)OCC | 6.8 | 2.9 | ? | 1.64µM* | 4.61µM* | ?
O=C(CC(=O)NCc1ccccc1)NCc1ccccc1 | -3.4 | 9.1 | -118.8% | -5.6% | i | i
Cc1cccc(-n2cc(-c3ccc([N+](=O)[O-])cc3)[nH]c2=S)c1 | -70.3* | ? | 1.8% | -0.8% | i | ?
Fc1ccc(N=C2NN=C(c3cc(F)ccc3F)CS2)cc1 | -10.7 | -11.1 | ? | ? | ? | i
CN(C)S(=O)(=O)c1cccc(C(=O)NCC(=O)NC2CCN(Cc3ccccc3)CC2)c1 | -6.8 | 5.0 | -2.4% | ? | ? | ?
O=c1c(Cc2ccccc2)c(O)ccn1C1CCCCCCC1 | · | 49.8 | -81.2% | ? | i | ?
Cc1cc(N2CCN(c3ccccc3)CC2)nc(-c2ccccc2O)n1 | -5.3 | -3.4 | -1.4% | 7.2% | i | i
CC(C)CN(CC(C)C)C(=S)Nc1ccc(Cl)cc1 | 5.5 | -1.9 | 10.2% | 18.4µM* | i | i
COc1ccc(-c2nc3ccccn3c2NC2CCCCC2)cc1SC1CCCCC1 | 6.3 | -15.5 | ? | 11.6µM* | ? | i
CCn1c2ccccc2c2cc(N)ccc21 | -5.5 | 4.3 | 16.6% | ? | i | i
COc1ccc([N+](=O)[O-])c(S(=O)(=O)c2ccccc2)n1 | -0.9 | -12.0 | ? | 23.7% | ? | 23.1µM*
SMILES | KCNH2 WT inh | KCNH2 3.1 block | SW480 rerep | MCF10A rerep | KB-3-1 tox | KB-V1 MDR tox
Cc1ccc(Cl)c(NC(=O)CCl)c1Cl | 10.3 | 0.6 | 10.6% | 4.4% | 23.1µM* | i
CCCCOn1c(C)c(C(=O)OCC)c2c3nonc3ccc21 | -3.5 | 3.4 | 19.0% | ? | i | 8.2µM*
CN1CCN(S(=O)(=O)c2cccc(C(=O)Nc3cc(C(F)(F)F)ccc3N3CCCC3)c2)CC1 | 16.4 | -26.7 | -9.1% | 9.9% | i | i
CCOc1cccc2sc(NC(=O)CCS(=O)(=O)c3ccccc3)nc12 | 4.2 | · | 20.6µM* | 20.6µM* | ? | ?
Cc1ccc(C(=O)CSc2nnc(-c3ccccc3)o2)cc1 | 2.7 | -18.6 | -27.8% | -20.7% | i | i
O=C(N/N=C\c1c(O)ccc2ccccc12)c1ccc(Cn2cccn2)o1 | -9.2 | 14.9 | ? | 10.3µM* | 16.4µM* | ?
Cc1cccc(N(CC(=O)NC(C)c2ccccc2)S(=O)(=O)c2ccccc2)c1C (stereo unspecified) | · | · | · | · | 18.4µM* | ?
O=c1c2cccnc2[nH]c(=S)n1CCCN1CCN(c2ccc(F)cc2)CC1 | -7.9 | -6.1 | -5.9% | -0.5% | ? | i
C=CCNc1nc(N)c(C(=C(C#N)C#N)c2ccc(Br)cc2)s1 | -6.8 | -0.3 | 20.6µM* | ? | ? | 18.4µM*
Cc1ccc(N(CC(=O)NCc2ccc(OC(C)C)cc2)S(=O)(=O)N(C)C)cc1 | · | · | · | · | i | i
C=CC[C@@H](Cc1ccc(F)cc1)C(=O)OC[C@H]1CCCN1C(=O)[C@@H](CC=C)CC(=O)N(CCO)Cc1ccccc1 | -6.2 | -10.5 | 0.0% | -5.5% | i | i
Cc1ccc(C(=O)Nc2nnc(CC(=O)N/N=C/c3ccncc3)s2)cc1 | · | 1.9 | 20.6µM* | 0.1% | i | i
COc1ccc(OCCSc2nnc(CCNC(=O)c3ccc(OC)cc3)n2C)cc1 | -6.7 | 9.3 | -0.9% | 3.8% | i | 18.4µM*
O=[N+]([O-])c1cccc(N(CC2CO2)S(=O)(=O)c2ccccc2)c1 (stereo unspecified) | -8.3 | 5.1 | 4.4% | ? | i | i
CCCn1c(N)c(C(=O)CSc2ncn[nH]2)c(=O)n(C)c1=O | -2.1 | 7.8 | -4.3% | -1.6% | i | i
O=C(CP(=O)(c1ccccc1)c1ccccc1)N/N=C/c1cc(Br)cc(Br)c1O | 17.7 | 5.3 | ? | 5.8µM* | i | ?
Cc1nn(-c2ccccc2)c(C)c1Cc1ccc(O)cc1 | 3.2 | -14.6 | -5.9% | 1.6% | i | i
Cc1cc2c(cc1C)C(c1ccccc1OC(C)C)CC(=O)N2 (stereo unspecified) | 10.9 | 5.1 | 5.17µM* | 1.46µM* | 5.8µM* | ?
